# Reference: the supplement of paper PMC12819154, “High-throughput peptide-centric local stability assay extends protein–ligand identification to membrane proteins, tissues and bacteria” (Nature Structural & Molecular Biology, 2025)
# Compound: Cc1nc(Nc2ncc(C(=O)Nc3c(C)cccc3Cl)s2)cc(N2CCN(CCO)CC2)n1 [dasatinib]
# Assay: log2 fold change of tryptic peptide abundance, ligand vs vehicle (limited proteolysis) (log2 ratio); higher = more trypsin-susceptible (destabilized)
# Conditions: ligand concentration: 5 uM; sample: K562 cleared lysate
# UniProt P11216, sequence (P11216 whole entry): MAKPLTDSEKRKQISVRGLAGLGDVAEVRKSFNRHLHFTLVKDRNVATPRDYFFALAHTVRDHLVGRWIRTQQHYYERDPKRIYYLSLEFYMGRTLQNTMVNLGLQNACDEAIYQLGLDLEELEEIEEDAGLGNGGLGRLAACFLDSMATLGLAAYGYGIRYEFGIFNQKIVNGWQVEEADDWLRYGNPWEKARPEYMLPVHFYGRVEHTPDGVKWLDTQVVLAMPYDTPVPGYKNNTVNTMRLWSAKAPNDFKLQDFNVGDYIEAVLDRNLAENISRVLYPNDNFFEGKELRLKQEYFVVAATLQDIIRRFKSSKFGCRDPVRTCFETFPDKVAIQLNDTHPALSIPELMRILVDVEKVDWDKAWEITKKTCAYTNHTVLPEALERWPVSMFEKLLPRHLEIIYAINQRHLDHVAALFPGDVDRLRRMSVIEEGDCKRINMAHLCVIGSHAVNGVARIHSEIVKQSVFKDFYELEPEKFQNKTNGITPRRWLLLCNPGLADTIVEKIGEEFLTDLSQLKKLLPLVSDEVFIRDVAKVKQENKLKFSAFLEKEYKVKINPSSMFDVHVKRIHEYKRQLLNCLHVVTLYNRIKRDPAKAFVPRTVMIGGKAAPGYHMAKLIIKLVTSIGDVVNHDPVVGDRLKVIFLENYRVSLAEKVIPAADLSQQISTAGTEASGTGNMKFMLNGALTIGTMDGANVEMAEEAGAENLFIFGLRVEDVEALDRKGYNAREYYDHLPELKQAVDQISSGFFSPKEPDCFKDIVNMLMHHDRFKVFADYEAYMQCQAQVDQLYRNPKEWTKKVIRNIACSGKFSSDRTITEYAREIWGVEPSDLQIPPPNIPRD
# UniProt P42684, sequence (P42684 whole entry): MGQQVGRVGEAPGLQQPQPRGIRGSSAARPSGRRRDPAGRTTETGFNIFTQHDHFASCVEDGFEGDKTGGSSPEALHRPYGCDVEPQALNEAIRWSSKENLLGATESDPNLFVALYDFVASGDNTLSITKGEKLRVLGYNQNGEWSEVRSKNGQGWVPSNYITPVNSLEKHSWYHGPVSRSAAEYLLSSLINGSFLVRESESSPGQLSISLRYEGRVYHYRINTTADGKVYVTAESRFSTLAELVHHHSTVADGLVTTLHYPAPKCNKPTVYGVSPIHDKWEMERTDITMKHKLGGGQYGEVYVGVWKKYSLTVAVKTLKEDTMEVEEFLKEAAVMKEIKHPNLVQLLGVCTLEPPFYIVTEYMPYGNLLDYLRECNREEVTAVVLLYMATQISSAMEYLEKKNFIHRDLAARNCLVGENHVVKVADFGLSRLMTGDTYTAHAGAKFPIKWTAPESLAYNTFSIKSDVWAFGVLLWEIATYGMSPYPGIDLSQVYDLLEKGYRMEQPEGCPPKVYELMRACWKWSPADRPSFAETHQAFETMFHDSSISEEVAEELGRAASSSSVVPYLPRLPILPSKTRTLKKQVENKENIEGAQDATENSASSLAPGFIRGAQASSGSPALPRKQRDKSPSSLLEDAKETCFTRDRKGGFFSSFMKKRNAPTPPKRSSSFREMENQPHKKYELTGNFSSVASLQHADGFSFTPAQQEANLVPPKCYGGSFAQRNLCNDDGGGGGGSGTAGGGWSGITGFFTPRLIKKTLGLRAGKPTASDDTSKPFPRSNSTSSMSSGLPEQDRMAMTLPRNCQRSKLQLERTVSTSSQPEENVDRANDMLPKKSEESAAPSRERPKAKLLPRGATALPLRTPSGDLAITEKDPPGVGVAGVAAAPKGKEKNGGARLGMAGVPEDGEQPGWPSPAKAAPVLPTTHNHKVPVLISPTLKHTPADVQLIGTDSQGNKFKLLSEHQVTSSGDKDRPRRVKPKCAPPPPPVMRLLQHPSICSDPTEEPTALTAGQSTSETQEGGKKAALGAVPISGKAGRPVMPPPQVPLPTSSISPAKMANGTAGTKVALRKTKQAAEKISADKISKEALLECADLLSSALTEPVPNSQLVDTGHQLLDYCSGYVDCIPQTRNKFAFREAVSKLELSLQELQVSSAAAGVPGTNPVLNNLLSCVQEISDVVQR
# UniProt Q16512, sequence (Q16512 whole entry, looked up): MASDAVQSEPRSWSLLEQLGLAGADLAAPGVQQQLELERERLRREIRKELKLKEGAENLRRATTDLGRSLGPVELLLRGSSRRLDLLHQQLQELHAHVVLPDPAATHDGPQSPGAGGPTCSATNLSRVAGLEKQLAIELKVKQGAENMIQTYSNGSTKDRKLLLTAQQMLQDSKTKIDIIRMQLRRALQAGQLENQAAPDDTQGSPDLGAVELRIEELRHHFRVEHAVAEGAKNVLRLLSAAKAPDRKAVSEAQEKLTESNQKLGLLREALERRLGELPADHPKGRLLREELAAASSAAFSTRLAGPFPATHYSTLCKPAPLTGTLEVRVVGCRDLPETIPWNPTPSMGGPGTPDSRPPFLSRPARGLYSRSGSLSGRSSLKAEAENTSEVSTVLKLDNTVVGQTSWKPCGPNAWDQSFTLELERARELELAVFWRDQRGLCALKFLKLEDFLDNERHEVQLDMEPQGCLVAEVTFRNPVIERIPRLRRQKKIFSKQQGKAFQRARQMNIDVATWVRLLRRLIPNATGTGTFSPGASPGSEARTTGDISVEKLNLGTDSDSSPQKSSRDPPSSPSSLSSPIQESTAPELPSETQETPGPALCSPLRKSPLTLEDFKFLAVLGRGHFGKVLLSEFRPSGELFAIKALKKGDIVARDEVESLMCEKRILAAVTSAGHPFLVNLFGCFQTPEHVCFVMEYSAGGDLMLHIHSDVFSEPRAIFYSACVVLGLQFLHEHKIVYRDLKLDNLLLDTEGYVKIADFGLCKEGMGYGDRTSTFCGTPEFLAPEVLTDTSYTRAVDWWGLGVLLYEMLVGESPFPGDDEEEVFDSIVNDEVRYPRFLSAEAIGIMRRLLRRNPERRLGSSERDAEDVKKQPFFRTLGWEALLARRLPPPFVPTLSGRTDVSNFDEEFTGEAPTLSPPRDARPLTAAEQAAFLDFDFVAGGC
# UniProt Q8NI60, sequence (Q8NI60 whole entry, looked up): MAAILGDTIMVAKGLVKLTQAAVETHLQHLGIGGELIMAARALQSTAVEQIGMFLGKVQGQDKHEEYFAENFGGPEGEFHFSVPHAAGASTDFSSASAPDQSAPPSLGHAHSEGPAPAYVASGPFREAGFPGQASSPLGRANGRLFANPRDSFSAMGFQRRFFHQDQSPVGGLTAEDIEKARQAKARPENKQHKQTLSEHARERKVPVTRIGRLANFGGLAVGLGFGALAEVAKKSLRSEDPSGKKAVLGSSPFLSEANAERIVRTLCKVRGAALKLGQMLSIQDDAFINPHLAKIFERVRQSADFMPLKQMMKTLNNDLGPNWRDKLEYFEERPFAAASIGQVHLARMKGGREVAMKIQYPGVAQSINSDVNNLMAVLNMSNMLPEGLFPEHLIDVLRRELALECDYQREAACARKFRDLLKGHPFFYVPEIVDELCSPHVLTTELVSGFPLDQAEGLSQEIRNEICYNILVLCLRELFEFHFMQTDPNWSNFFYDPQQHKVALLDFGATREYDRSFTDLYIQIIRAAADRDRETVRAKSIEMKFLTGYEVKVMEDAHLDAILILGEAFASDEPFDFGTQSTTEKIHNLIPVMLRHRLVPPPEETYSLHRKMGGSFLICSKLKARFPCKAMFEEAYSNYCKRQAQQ
# UniProt Q13177, sequence (Q13177 whole entry): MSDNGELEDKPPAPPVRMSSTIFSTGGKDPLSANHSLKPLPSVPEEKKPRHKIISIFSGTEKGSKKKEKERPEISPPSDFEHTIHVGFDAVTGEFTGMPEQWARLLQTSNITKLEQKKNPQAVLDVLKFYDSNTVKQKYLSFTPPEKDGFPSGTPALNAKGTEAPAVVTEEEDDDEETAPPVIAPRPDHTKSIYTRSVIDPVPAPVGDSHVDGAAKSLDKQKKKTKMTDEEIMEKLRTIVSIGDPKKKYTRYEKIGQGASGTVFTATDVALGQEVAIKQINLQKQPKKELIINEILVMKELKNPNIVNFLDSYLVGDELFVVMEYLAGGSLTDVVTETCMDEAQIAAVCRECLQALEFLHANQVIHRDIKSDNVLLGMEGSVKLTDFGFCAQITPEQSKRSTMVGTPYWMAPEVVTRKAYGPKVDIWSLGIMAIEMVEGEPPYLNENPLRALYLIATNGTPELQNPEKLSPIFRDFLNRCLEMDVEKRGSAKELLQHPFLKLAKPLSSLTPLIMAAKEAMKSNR
# UniProt O43353, sequence (O43353 whole entry): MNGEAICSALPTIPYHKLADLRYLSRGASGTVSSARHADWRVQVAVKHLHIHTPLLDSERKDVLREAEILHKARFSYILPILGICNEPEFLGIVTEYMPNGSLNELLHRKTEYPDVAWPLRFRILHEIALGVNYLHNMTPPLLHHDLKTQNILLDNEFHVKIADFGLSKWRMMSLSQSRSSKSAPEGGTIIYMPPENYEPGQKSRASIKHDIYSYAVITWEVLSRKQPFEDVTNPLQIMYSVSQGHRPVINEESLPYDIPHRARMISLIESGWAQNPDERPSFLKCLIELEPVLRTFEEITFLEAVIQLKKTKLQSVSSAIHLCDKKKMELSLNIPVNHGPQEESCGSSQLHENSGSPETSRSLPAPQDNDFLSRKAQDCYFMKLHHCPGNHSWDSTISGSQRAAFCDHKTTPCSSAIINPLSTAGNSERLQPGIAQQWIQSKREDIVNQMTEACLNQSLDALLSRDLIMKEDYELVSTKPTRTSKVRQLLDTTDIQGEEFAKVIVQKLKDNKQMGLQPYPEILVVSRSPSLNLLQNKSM
# UniProt Q16539, sequence (Q16539 whole entry): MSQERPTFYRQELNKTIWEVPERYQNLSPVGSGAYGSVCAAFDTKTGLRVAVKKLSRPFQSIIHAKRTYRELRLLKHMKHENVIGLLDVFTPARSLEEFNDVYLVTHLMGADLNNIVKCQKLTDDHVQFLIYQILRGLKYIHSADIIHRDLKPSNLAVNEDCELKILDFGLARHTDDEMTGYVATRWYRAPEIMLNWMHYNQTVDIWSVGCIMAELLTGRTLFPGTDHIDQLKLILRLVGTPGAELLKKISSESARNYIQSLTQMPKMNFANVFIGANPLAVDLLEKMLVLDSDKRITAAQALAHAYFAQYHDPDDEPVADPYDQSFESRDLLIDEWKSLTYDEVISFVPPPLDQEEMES
row,Target,log2 fold change
1,"UniProt Q13188 (peptide sequence: AGNILLNTEGHAK, peptide start residue: 152)",-0.627
2,"TNIK (peptide sequence: NHSQRPATEQLMK, peptide start residue: 273) (UniProt Q9UKE5)",-0.606
3,"MAP4K5 (peptide sequence: LLTHTFVAQPGLSR, peptide start residue: 271) (UniProt Q9Y4K4)",-0.838
4,"TYK2 (peptide sequence: EITQLSHLGQGTR, peptide start residue: 588) (UniProt P29597)",-1.29
5,"UniProt Q16513 (peptide sequence: IFETVNSVR, peptide start residue: 708)",0.751
6,"UniProt P36507 (peptide sequence: KLEELELDEQQKK, peptide start residue: 40)",0.445
7,"UniProt Q16512 (peptide sequence: VLLSEFRPSGELFAIK, peptide start residue: 629)",1.18
8,"MAP4K3 (peptide sequence: RNPQEDFELIQR, peptide start residue: 10) (UniProt Q8IVH8)",-1.06
9,"ABL2 (peptide sequence: NCLVGENHVVK, peptide start residue: 414) (UniProt P42684)",-2.95
10,"UniProt Q8NI60 (peptide sequence: VALLDFGATR, peptide start residue: 503)",-0.968
11,"MAPK14 (peptide sequence: DLLIDEWK, peptide start residue: 331) (UniProt Q16539)",-1.32
12,"TNK1 (peptide sequence: VADFGLVRPLGGAR, peptide start residue: 261) (UniProt Q13470)",-0.538
13,"GAK (peptide sequence: AIIQEVCFMK, peptide start residue: 81) (UniProt O14976)",-2.44
14,"PAK2 (peptide sequence: LLQTSNITK, peptide start residue: 105) (UniProt Q13177)",0.206
15,"TAOK2 (peptide sequence: ELDNLQYR, peptide start residue: 299) (UniProt Q9UL54)",0.422
16,"MAP3K4 (peptide sequence: LGDFGCSVK, peptide start residue: 1479) (UniProt Q9Y6R4)",-1.67
17,"UniProt Q02750 (peptide sequence: SYMSPER, peptide start residue: 228)",1.37
18,"CSK (peptide sequence: SGWALNMK, peptide start residue: 186) (UniProt P41240)",-0.697
19,"PYGB (peptide sequence: GLAGLGDVAEVR, peptide start residue: 18) (UniProt P11216)",-0.49
20,"UniProt Q9P289 (peptide sequence: GSFGEVFK, peptide start residue: 33)",-0.606
21,"UniProt Q9Y2K2 (peptide sequence: IGYYEIDR, peptide start residue: 63)",-1.83
22,"UniProt P07947 (peptide sequence: LTTVCPTVKPQTQGLAK, peptide start residue: 251)",2.59
23,"ILK (peptide sequence: DFNEECPR, peptide start residue: 234) (UniProt Q13418)",0.893
24,"UniProt Q8N4C8 (peptide sequence: NIATYYGAFIK, peptide start residue: 81)",-0.397
25,"UniProt Q13163 (peptide sequence: DVKPSNMLVNTR, peptide start residue: 283)",1.77
26,"UniProt Q9Y2U5 (peptide sequence: LLGQGAFGR, peptide start residue: 361)",-0.631
27,"RIPK2 (peptide sequence: KTEYPDVAWPLR, peptide start residue: 110) (UniProt O43353)",-1.34
28,"ARAF (peptide sequence: RLLSDCLK, peptide start residue: 544) (UniProt P10398)",0.619
29,"SYK (peptide sequence: GSEVTAMLEKGER, peptide start residue: 578) (UniProt P43405)",-0.709
